# Reference: the supplement of paper PMC10849652
# About 7,900 targets were measured; listed, in parts, are those with a hit and a random draw of the rest. About 0.6% of all pairs of compound and target were hits. Unmarked numbers belong to inactive results.
# Legend:
# Assay in all cases: log2 fold change, soluble protein after heating vs DMSO (PISA); higher = thermal stabilisation; K562 cells, 10 uM, 30 min; active = over 0.2 and 3.5 SD of the protein, either way, in both replicates (recomputed)
# saracatinib = compound: CN1CCN(CCOc2cc(OC3CCOCC3)c3c(Nc4c(Cl)ccc5c4OCO5)ncnc3c2)CC1 [saracatinib]
# Summary of the method: (§1)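 K562 cells (2×10^6 cells/mL) were treated with 10 μM compound for 30 min, and aliquots were heated for 3 min over 48°C-58°C. Pooled aliquots were extracted in PBS with 0.5% NP-40 at 4°C, and the supernatant after 21,000xg for 90 min was measured by TMTpro 16plex LC-MS/MS with channel sums equalised. Reported thermal stability, relative to control samples and from duplicates, is a log2 fold change.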
# sotrastaurin = compound: CN1CCN(c2nc(C3=C(c4c[nH]c5ccccc45)C(=O)NC3=O)c3ccccc3n2)CC1 [sotrastaurin]
# Summary of the method: as §1
# alvocidib = compound: CN1CC[C@H](c2c(O)cc(O)c3c(=O)cc(-c4ccccc4Cl)oc23)[C@H](O)C1 [alvocidib]
# Summary of the method: as §1
# Tubastatin A = compound: CN1CCc2c(c3ccccc3n2Cc2ccc(C(=O)NO)cc2)C1 [Tubastatin A]
# Summary of the method: as §1
# [1] = compound: CNC(=O)C1=CC=CC=C1NC2=NC(=NC=C2Cl)NC3=C(C=C(C=C3)N4CCOCC4)OC
# Summary of the method: as §1
# defactinib = compound: CNC(=O)c1ccc(Nc2ncc(C(F)(F)F)c(NCc3nccnc3N(C)S(C)(=O)=O)n2)cc1 [defactinib]
# Summary of the method: as §1
# rucaparib = compound: CNCc1ccc(-c2[nH]c3cc(F)cc4c3c2CCNC4=O)cc1 [rucaparib]
# Summary of the method: as §1
# [2] = compound: CNc1nc(-c2ccc3c(N)n[nH]c3c2)cc(N2C[C@@H](C(=O)NC3CCCCC3)CC[C@H]2C)n1
# Summary of the method: as §1
# encorafenib = compound: COC(=O)N[C@@H](C)CNc1nccc(-c2cn(C(C)C)nc2-c2cc(Cl)cc(NS(C)(=O)=O)c2F)n1 [encorafenib]
# Summary of the method: as §1
# [3] = compound: COC(=O)[C@H](CCSC)NC(=O)C1=C(C=C(C=C1)NC[C@H](CS)N)C2=CC=CC=C2
# Summary of the method: as §1
# [4] = compound: COC1=CC=C(C=C1)CN2C=CC3=C2C=C(C=C3)C(=O)NO
# Summary of the method: as §1
# filanesib = compound: CON(C)C(=O)N1N=C(c2cc(F)ccc2F)S[C@@]1(CCCN)c1ccccc1 [filanesib]
# Summary of the method: as §1
# zotarolimus = compound: CO[C@H]1C[C@@H]2CC[C@@H](C)[C@@](O)(O2)C(=O)C(=O)N2CCCC[C@H]2C(=O)O[C@H]([C@H](C)C[C@@H]2CC[C@H](n3cnnn3)[C@H](OC)C2)CC(=O)[C@H](C)/C=C(\C)[C@@H](O)[C@@H](OC)C(=O)[C@H](C)C[C@H](C)/C=C/C=C/C=C/1C [zotarolimus]
# Summary of the method: as §1
# idasanutlin = compound: COc1cc(C(=O)O)ccc1NC(=O)[C@@H]1N[C@@H](CC(C)(C)C)[C@](C#N)(c2ccc(Cl)cc2F)[C@H]1c1cccc(Cl)c1F [idasanutlin]
# Summary of the method: as §1
# alisertib = compound: COc1cc(Nc2ncc3c(n2)-c2ccc(Cl)cc2C(c2c(F)cccc2OC)=NC3)ccc1C(=O)O [alisertib]
# Summary of the method: as §1
# [5] = compound: COc1cc2nc(-c3cc(F)ccc3O)nc(N[C@@H]3CNC[C@H]3C(C)(C)O)c2cc1OC
# Summary of the method: as §1
# gefitinib = compound: COc1cc2ncnc(Nc3ccc(F)c(Cl)c3)c2cc1OCCCN1CCOCC1 [gefitinib]
# Summary of the method: as §1
# [6] = compound: COc1cccc2cc(-c3nc([C@H]4CC[C@H](C(=O)O)CC4)n4ncnc(N)c34)[nH]c12
# Summary of the method: as §1
# lapatinib = compound: CS(=O)(=O)CCNCc1ccc(-c2ccc3ncnc(Nc4ccc(OCc5cccc(F)c5)c(Cl)c4)c3c2)o1 [lapatinib]
# Summary of the method: as §1
# pictilisib = compound: CS(=O)(=O)N1CCN(Cc2cc3nc(-c4cccc5[nH]ncc45)nc(N4CCOCC4)c3s2)CC1 [pictilisib]
# Summary of the method: as §1
# Sequence of UniProt P49643 (P49643 whole entry, looked up): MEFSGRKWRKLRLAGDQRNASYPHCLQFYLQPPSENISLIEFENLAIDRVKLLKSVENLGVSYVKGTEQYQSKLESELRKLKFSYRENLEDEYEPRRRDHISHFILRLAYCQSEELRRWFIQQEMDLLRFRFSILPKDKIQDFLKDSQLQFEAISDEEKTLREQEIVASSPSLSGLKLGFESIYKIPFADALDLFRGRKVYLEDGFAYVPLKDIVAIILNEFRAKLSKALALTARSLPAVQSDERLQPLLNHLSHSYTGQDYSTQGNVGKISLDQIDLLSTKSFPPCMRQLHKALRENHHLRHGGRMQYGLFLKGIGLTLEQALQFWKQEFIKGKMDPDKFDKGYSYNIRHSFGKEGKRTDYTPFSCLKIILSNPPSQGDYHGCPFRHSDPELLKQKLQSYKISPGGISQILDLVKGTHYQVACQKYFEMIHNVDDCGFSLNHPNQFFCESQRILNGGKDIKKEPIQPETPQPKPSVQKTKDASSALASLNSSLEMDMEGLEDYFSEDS
# Sequence of UniProt Q9H0R6 (Q9H0R6 whole entry, looked up): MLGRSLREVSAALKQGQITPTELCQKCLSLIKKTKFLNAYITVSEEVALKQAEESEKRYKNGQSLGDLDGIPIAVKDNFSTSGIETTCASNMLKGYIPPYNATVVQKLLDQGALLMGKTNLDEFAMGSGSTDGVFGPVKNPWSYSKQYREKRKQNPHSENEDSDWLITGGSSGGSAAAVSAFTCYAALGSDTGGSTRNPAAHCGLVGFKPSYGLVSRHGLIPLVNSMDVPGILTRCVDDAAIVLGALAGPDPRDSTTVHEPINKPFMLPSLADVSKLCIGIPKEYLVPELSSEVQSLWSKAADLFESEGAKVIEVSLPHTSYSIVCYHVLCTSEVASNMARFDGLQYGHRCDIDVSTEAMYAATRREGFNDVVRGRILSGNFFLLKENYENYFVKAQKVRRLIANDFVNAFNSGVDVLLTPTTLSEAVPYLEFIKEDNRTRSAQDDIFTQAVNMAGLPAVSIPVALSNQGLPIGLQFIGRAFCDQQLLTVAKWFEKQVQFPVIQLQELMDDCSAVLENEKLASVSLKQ
# Sequence of UniProt Q9UBV8 (Q9UBV8 whole entry, looked up): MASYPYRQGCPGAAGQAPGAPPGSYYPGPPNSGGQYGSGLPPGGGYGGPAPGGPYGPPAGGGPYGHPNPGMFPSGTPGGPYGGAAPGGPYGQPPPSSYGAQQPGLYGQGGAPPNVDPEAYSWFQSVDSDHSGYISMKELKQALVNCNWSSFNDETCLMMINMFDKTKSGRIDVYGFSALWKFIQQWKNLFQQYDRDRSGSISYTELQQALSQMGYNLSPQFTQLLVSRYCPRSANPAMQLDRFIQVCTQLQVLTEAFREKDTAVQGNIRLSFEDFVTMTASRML
# Sequence of UniProt O15162 (O15162 whole entry, looked up): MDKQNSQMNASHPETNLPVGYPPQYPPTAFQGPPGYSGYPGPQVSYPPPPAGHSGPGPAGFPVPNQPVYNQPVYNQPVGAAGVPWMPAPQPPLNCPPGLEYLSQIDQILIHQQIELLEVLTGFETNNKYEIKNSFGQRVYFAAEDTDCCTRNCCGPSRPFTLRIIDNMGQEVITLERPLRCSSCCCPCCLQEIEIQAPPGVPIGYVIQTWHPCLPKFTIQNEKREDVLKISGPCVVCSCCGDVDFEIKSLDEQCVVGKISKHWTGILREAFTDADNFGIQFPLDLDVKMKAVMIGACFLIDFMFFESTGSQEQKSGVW
# Sequence of UniProt P28072 (P28072 whole entry, looked up): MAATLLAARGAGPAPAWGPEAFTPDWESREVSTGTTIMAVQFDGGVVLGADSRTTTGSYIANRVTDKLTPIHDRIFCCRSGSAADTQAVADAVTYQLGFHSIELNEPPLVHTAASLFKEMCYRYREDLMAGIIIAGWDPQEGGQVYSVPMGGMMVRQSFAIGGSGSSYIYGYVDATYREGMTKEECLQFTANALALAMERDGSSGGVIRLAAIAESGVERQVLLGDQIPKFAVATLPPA
# Sequence of UniProt Q5MIZ7 (Q5MIZ7 whole entry, looked up): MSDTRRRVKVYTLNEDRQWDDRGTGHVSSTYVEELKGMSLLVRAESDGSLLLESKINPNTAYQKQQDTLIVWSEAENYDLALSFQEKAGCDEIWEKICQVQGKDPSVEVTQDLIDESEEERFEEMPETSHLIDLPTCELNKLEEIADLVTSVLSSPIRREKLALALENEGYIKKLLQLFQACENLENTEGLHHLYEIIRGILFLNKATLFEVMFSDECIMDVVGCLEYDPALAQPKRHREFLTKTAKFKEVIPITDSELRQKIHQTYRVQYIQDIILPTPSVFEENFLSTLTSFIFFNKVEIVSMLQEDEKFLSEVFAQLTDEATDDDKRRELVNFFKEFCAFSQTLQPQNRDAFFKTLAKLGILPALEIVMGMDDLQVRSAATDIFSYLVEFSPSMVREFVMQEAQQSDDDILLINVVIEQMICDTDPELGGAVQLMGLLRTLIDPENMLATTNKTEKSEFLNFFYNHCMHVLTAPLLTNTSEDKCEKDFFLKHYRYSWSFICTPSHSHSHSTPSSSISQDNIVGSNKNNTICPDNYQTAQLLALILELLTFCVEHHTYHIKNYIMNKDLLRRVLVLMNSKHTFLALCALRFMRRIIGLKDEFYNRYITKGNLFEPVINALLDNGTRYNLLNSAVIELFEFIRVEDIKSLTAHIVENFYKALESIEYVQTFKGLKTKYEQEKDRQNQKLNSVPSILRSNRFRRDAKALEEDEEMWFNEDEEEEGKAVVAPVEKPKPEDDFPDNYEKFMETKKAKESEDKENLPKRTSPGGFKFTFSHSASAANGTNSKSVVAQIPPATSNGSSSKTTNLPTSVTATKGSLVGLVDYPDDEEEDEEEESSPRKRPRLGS
# Sequence of UniProt Q99541 (Q99541 whole entry, looked up): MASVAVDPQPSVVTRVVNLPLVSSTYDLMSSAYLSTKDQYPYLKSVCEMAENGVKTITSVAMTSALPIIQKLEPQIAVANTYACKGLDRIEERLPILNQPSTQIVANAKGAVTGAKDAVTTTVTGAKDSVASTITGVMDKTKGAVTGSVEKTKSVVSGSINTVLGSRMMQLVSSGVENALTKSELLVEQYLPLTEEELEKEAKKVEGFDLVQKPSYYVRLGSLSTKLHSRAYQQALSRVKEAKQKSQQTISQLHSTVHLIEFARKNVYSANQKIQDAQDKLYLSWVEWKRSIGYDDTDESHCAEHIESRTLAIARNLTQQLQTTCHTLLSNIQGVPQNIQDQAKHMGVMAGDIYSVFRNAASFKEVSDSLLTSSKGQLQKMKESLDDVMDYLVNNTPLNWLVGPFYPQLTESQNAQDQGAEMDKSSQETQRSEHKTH
# Sequence of UniProt O75400 (O75400 whole entry, looked up): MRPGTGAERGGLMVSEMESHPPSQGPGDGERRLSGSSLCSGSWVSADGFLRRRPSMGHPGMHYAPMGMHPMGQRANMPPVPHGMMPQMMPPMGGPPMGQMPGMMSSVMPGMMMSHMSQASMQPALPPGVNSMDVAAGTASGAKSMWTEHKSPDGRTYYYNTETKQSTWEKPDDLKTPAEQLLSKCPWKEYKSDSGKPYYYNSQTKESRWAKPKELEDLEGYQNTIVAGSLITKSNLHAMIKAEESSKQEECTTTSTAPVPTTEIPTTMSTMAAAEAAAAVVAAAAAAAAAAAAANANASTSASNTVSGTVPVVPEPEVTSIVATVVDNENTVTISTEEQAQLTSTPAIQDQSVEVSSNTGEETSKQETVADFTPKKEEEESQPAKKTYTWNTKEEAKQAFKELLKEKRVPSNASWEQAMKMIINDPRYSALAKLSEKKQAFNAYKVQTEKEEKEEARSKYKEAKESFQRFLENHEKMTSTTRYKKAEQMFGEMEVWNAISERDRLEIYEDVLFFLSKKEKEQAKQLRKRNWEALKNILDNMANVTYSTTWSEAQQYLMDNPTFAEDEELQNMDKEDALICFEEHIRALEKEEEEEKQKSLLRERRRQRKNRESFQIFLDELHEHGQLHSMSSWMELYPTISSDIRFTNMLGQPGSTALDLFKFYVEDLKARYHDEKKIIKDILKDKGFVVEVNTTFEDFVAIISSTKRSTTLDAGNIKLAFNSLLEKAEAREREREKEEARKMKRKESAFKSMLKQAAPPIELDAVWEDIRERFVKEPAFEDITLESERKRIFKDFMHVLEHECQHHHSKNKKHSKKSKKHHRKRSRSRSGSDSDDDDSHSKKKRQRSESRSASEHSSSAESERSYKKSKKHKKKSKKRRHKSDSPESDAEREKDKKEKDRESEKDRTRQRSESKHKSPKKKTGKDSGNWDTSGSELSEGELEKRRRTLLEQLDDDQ
# Sequence of UniProt Q8NEB9 (Q8NEB9 whole entry, looked up): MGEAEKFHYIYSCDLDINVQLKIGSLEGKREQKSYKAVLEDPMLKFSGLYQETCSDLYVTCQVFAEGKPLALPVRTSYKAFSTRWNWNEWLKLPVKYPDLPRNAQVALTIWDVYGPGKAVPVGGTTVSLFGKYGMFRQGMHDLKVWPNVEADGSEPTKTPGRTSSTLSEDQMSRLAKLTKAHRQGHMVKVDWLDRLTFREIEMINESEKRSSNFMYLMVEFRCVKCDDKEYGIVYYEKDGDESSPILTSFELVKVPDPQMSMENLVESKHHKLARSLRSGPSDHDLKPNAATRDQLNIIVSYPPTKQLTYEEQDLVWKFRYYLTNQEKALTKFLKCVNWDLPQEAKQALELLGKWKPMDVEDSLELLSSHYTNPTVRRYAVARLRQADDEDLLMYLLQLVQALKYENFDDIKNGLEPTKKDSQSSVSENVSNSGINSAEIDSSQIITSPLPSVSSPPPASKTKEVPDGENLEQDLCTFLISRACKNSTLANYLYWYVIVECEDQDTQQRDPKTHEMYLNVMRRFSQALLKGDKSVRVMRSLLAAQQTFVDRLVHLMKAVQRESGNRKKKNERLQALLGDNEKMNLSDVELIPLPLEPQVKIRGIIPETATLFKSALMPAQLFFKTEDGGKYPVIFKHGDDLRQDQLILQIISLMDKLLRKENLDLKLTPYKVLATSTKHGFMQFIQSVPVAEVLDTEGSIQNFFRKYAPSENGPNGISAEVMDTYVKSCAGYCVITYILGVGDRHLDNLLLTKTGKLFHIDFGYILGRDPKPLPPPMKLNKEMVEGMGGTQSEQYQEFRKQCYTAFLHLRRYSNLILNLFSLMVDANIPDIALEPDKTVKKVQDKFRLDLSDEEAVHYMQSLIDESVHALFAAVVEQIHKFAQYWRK
Target,log2 fold change (saracatinib),log2 fold change (sotrastaurin),log2 fold change (alvocidib),log2 fold change (Tubastatin A),log2 fold change [1],log2 fold change (defactinib),log2 fold change (rucaparib),log2 fold change [2],log2 fold change (encorafenib),log2 fold change [3],log2 fold change [4],log2 fold change (filanesib),log2 fold change (zotarolimus),log2 fold change (idasanutlin),log2 fold change (alisertib),log2 fold change [5],log2 fold change (gefitinib),log2 fold change [6],log2 fold change (lapatinib),log2 fold change (pictilisib)
PDCD2L (UniProt Q9BRP1),-0.072,-0.148,-0.077,0.048,0,-0.068,0.038,-0.031,0.127,-0.007,0.085,0.014,-0.033,-0.031,-0.033,0,-0.09,-0.018,-0.048,-0.062
POP1 (UniProt Q99575),0.077,-0.01,-0.049,0.026,-0.002,-0.055,0.014,0.014,0.006,0.016,0.025,-0.023,0.033,-0.009,-0.054,-0.109,0.012,0.021,0.084,-0.01
PRPF40A (UniProt O75400),-0.026,-0.099,-0.171,0.103,-0.197,-0.219,0.029,-0.03,0.026,-0.024,0.082,0.135,0.029,0.058,0.024,-0.091,0.042,-0.045,0.018,-0.027
PMM1 (UniProt Q92871),0.006,0.094,-0.011,-0.018,-0.315 (active),-0.007,0.095,0.028,-0.017,-0.023,-0.084,0.021,-0.003,0.022,-0.039,0.124,0.16,0.022,-0.02,-0.17
PUM1 isoform 3 (UniProt Q14671),-0.01,-0.023,-0.059,0.004,-0.019,-0.078,0.082,-0.039,-0.01,0.001,-0.003,0.007,-0.023,0.006,-0.039,-0.025,0.025,-0.002,0.004,-0.012
PSMB6 (UniProt P28072),-0.027,-0.017,0.115,0.019,-0.022,0.089,-0.043,0.011,0.03,0.017,-0.055,0.075,-0.018,0.044,-0.062,-0.014,-0.027,0.018,0.035,-0.017
PLSCR1 (UniProt O15162),0.052,0.024,0.003,0.025,-0.058,0.006,-0.015,0.082,-0.006,0.006,-0.017,0.01,-0.012,0.033,-0.006,-0.046,0.016,0.145,0.051,0.037
PLIN2 (UniProt Q99541),-0.033,-0.243,0.01,0.015,0.026,-0.006,-0.012,-0.001,0.002,0.047,-0.014,-0.44 (active),-0.041,-0.107,0.058,-0.891 (active),0.003,0.028,-0.093,0.023
PIK3C3 (UniProt Q8NEB9),-0.007,-0.039,0.044,0.027,-0.003,-0.012,0.25,0.002,0.05,-0.018,0.049,0.221,0.016,-0.055,0.011,0.172,0.062,0.007,0.021,0.094
QRSL1 (UniProt Q9H0R6),0.033,0.003,-0.103,0.01,-0.023,-0.105,-0.047,0.038,-0.017,-0.033,-0.01,-0.087,-0.028,-0.128,0.022,-0.005,-0.007,0.017,0.003,0.06
PPP4R3B (UniProt Q5MIZ7),-0.008,-0.05,-0.11,0.022,0.057,-0.023,-0.065,-0.033,0.014,0.003,-0.01,-0.004,0.014,-0.039,0.048,0,-0.034,-0.034,0.047,0.076
PRIM2 (UniProt P49643),-0.013,-0.192,-0.132,0.024,0.009,-0.127,0.001,0.018,0.052,-0.055,0.044,-0.139,-0.132,0.03,-0.042,0.063,0.069,-0.033,-0.005,0.086
POLR2B (UniProt P30876),-0.071,-0.032,0.254 (active),-0.01,-0.016,0.173,0.174,-0.012,0.056,-0.044,0.034,0.031,-0.012,-0.039,-0.057,0.214,0.064,0.007,-0.018,0.076
PITRM1 isoform 2 (UniProt Q5JRX3),-0.016,-0.045,-0.022,0.009,-0.027,-0.034,-0.051,0.09,-0.032,-0.005,-0.097,-0.229 (active),0.124,-0.047,-0.009,-0.026,0.137,0.035,-0.04,-0.032
PDE4DIP isoform 4 (UniProt Q5VU43),-0.028,-0.064,0.017,0.064,-0.065,0.021,-0.057,0.007,-0.015,0.035,0.113,-0.057,-0.046,0.055,-0.102,0.024,0.024,-0.022,-0.005,0.042
PEF1 (UniProt Q9UBV8),0,0.053,-0.006,-0.004,0.049,-0.01,-0.019,-0.014,-0.025,-0.003,-0.009,-0.038,0.041,-0.009,-0.008,-0.089,-0.011,0.058,0.032,-0.076
